# High-throughput results from PubChem BioAssay.
# VACV mCherry inh: qHTS for Stage-Specific Inhibitors of Vaccinia Orthopoxvirus: mCherry Reporter Primary qHTS; Vaccinia virus mCherry reporter infection, fluorescence; Potency, µM (series often up to 36.5 µM), for inactives: at the top dose activity change, negative = inhibition, actives largely listed as inhibitors; 0.63% of 310,000 active; AID 720579, 2013; calls by dose curve; tested in A549 cells; further: nearly all actives have a fitted effect of over 35% in size
# MARV entry inh: qHTS for inhibitors of binding or entry into cells for Marburg Virus; 1.8% of 300,000 active; Marburg virus pseudotyped entry inhibition, cell reporter; AID 540276, 2011; Potency, µM (top dose mostly 37.8 µM), without a hit: at the top dose activity change, negative = inhibition, hits mostly inhibitors; calls by dose curve; tested in HEK293 cells
# Sm TGR inh: qHTS Assay for the Inhibitors of Schistosoma Mansoni Peroxiredoxins; Schistosoma mansoni thioredoxin glutathione reductase (TGR), Q962Y6; 3% of 360,000 active; purified TGR, DTNB reduction, TNB absorbance 405 nm; Potency, µM (doses to about 114 µM), for inactives: top-dose activity change, negative = inhibition, usual class: inhibitors; active means well fitted inhibition curve with a large enough effect; inconclusive means small, poorly fitted or top-dose-only effect; inactive means no such curve, though single readings can be large or run the other way; further: nearly all actives have a fitted effect of over 60% in size
#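 First, TGR (20 nM dispensed) and NADPH were mixed with compound. Second, a 15 min room-temperature incubation followed. Third, further NADPH and then DTNB were added to start the reaction. Finally, TNB absorbance was monitored kinetically.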
# Lassa entry inh: qHTS for Inhibitors of binding or entry into cells for Lassa Virus | AID 540256, 2011 | Lassa virus pseudotype entry inhibition, cell reporter | Potency, µM (top dose mostly 37.9 µM), without a hit: top-dose activity change, negative = inhibition, most hits filed as inhibitors | 1.2% of 300,000 active; calls by dose curve; tested in HEK293 cells; further: nearly all actives have a fitted effect of over 50% in size
# VACV Venus inh: qHTS for Stage-Specific Inhibitors of Vaccinia Orthopoxvirus: Venus Reporter Primary qHTS. Vaccinia virus Venus reporter expression, fluorescence. Potency, µM (top dose mostly 36.5 µM), inactives show at the top dose activity change, negative = inhibition, actives largely listed as inhibitors. 0.46% of 330,000 active; calls by dose curve; tested in A549 cells; further: nearly all actives have a fitted effect of over 30% in size
# FMDV inh: High Throughput Screening for Foot and Mouth Disease Virus Antivirals; FMDV antiviral cell-based qHTS; Potency, µM (series often up to 57.9 µM), for the others: at the highest dose activity change, negative = inhibition, actives largely listed as inhibitors; 1.2% of 410,000 active; AID 1159524, 2015; calls by dose curve; tested in HEK293T cells; further: read-out not given here; nearly all actives have a fitted effect of over 45% in size
# Numbers without * were called inactive; i = inactive; ? = inconclusive; . = no result shown; ! = not active in a repeat; [ ] = another dose, or the depositor's remark. Shown are actives, neighbours in structure and some others; about 5.4% of the full set was active somewhere. On the % scale 0 is the no-effect control and ±100 the full control effect; potency means the concentration at half of the fitted maximal effect.
SMILES,VACV mCherry inh,MARV entry inh,Sm TGR inh,Lassa entry inh,VACV Venus inh,FMDV inh
FC(F)(F)c1cnc(N2CCN(C(=S)NCc3ccccc3)CC2)c(Cl)c1,-12%,13µM*,-2%,?,-1%,-17%
CNS(=O)(=O)c1cn(CC(=O)Nc2ccc(OC)c(Cl)c2)cc1S(=O)(=O)NC,-16%,.,-3%,22%[46.1 µM],-11%,23%
Nc1ccc(/C=C/c2ccnc3ccccc23)c(N)c1,-12%,.,.,.,17%,.
CCOc1ccc(N2C(=O)CC(N(Cc3ccco3)C(=O)CC)C2=O)cc1 (stereo not drawn),.,17%,.,4%,.,-17%
CC1=C(C(N)=O)C(c2ccc(C)o2)C(C(N)=O)=C(C)N1,.,-2%,45µM*,2%,.,-26%
COC(=O)C12OCC34C(CC5C(C)=C(O)C(=O)CC5(C)C3C(O)C1O)OC(=O)C(OC(=O)C=C(C)C)C24 (stereo not drawn),32µM*,?,.,?,?,-42%
COc1ccc(C(C)=O)c(Oc2cc(NN3CCCCC3)c([N+](=O)[O-])cc2[N+](=O)[O-])c1,?,.,-24%,.,3.2µM*,-14%
COc1ccc(NC(=O)Cn2c(=O)n(C(C)C)c(=O)c3oc4ccccc4c32)cc1Cl,-13%,.,-1%,-22%[46.1 µM],-9%,-29%
OCCNc1ncnc2c1c(-c1ccccc1)c(-c1ccccc1)n2Cc1ccco1,1%,?,?,?,-1%,-4%
Cc1ccc(C)n1-c1ccc(C(=O)NCC2CCCO2)cc1 (stereo not drawn),-13%,-30%,40µM*,-24%,-9%,31%
Oc1cccc(Nc2nc(NCC3CCCO3)c3ccccc3n2)c1 (stereo not drawn),?,?,-3%,-24%,?,0%
Cc1ccc(OC(C)C(=O)Nc2ccncc2)cc1 (stereo not drawn),.,.,-5%,.,.,-28%
CCN(CC)c1ccc(/C=N/Nc2nc(C)cc(C)n2)cc1,?,10µM*,-3%,?,?,9%
O=C1CC(N2CCOCC2)C(=O)N1c1ccc2c(c1)OCO2 (stereo not drawn),.,13%,50µM*,-9%,-17%,-13%
O=C(/C=C\Nc1ccc2c(c1)OCO2)c1ccccn1,-18%,?,2%,0.45µM*,-12%,2µM*
O=c1[nH][nH]c(-c2ccccc2O)c1C(C[N+](=O)[O-])c1ccc(Cl)cc1Cl (stereo not drawn),i,-10%,-30%,4%,-7%,-20%
COc1ccc(Nc2nc3nonc3nc2N2CCCCC2)cc1,11%,?,-11%,?,20%,-18%
CCc1ccc(-c2nc(CS(=O)CC(=O)NCCc3ccc(Cl)cc3)c(C)o2)cc1 (stereo not drawn),-11%,.,32µM*,4%[46.1 µM],-12%,-6%
CCc1ccc2nc(N(CCCN(C)C)C(=O)c3ccc(S(=O)(=O)N4CCCC4)cc3)sc2c1,.,.,-9%,.,.,-7%
CC1=C(c2ccc(C)cc2)S(=O)(=O)NC1=NCCCN1CCN(c2ccccc2F)CC1,-9%,14%[46.1 µM],0%,4%[46.1 µM],?,-5%
CCOc1ccc(CNC(=O)CCCn2c(=O)c3cccn3c3ccc(F)cc32)cc1,-6%,.,1%,-5%[46.1 µM],-9%,1%
O=C(O)/C=C/C(=O)Nc1ccc(Oc2ccccc2)cc1,-12%,1%[46.1 µM],-26%,9%,-5%,20%
CC(Oc1ccccc1)C(=O)Nc1ccccc1C(=O)OCc1cc(=O)n2nc(C(C)C)sc2n1 (stereo not drawn),-1%,.,6%,-2%[46.1 µM],-21%,-28%
COC(=O)C1=C(C)OC(N)=C(C#N)C1c1ccco1 (stereo not drawn),-15%,8%,-29%,14%,-8%,-8%
CNC(=O)c1ccc(NC(=O)C2CCN(c3ncnc4sc(C)c(C)c34)CC2)cc1,i,-6%,-27%,14%,-12%,0%
SMILES,VACV mCherry inh,MARV entry inh,Sm TGR inh,Lassa entry inh,VACV Venus inh,FMDV inh
Cc1cc(C(=O)CS(=O)(=O)c2ccc(Cl)cc2)cc(C)c1O,.,.,4.5µM*,.,.,10%
O=C(NCc1ccc(Cl)cc1)C1CCN(S(=O)(=O)c2ccccc2)CC1,-5%,-4%,25µM*!,?,-7%,-24%
Clc1ccc[n+](CCCCC[n+]2cccc(Cl)c2)c1,-15%,.,.,.,-8%,.
CNCCCCCCCCSc1nc(C(C)C)ccc1C(=O)c1cccs1,.,.,.,.,.,49%
COc1ccccc1N1CCN(Cc2ccc(Br)cc2)CC1,.,.,35µM*,.,.,-7%
O=C(NCc1ccc(/C=c2\sc3n(c2=O)CCN=3)o1)C(=O)Nc1ccccc1,.,.,35µM*,.,.,.
CC(C)(C)c1cc(CNC2CS(=O)(=O)C[C@@H]2O)cc(C(C)(C)C)c1O (stereo partly drawn),-14%,-25%[46.1 µM],1.6µM*,-8%,-17%,-1%
c1ccc2c(Nc3nc(N4CCOCC4)c4ccccc4n3)cccc2c1,?,?,-25%,?,-18%,28µM*
Cc1ccc(CN2CC[C@H]3C=CCc4cccc(c43)C2)cc1,i,.,-24%,.,-6%,0%
CCOC(=O)C1C(=O)C=C(c2ccc(C)cc2)CC1c1ccccc1 (stereo not drawn),-16%,20%[46.1 µM],.,16µM*,-6%,-5%
Cc1cccc(C(=O)N2CCc3cc(-c4nc(NC(=O)CN5CCCC5)sc4C)ccc32)c1,?,10µM*,2%,?,-28%,-21%
O=C(C[N+]12CCCc3cccc(c31)CCC2)c1ccc2ccccc2c1,i,.,.,.,-17%,.
O=C1c2cccc(OCc3ccc(F)cc3)c2CCN1Cc1ccc(F)cc1,?,?,-9%,?,?,?
COC(=O)[C@]1(CC=Cc2ccccc2)C=C[C@@H](C)[C@H](c2ccccc2Br)N1C(=O)C(F)(F)F,.,13%[14.2 µM],.,.,.,.
COc1cccc(C(=O)Nc2ccc(NC(=O)c3ccco3)nc2)c1,-22%,?,0%,-8%,-18%,48%
Cc1oc(-c2ccc(Cl)cc2)nc1CN1CCC(C(=O)N2CCc3ccccc3C2)CC1,.,3%,0%,.,.,22µM*
CCOCC(=O)Nc1nc2ccccc2s1,-9%,5%,35µM*,?,-6%,35%
Cn1c(=O)oc2cc(S(=O)(=O)NCCC(=O)Nc3ccc(F)c(Cl)c3)ccc21,-4%,0%[46.1 µM],-33%,12%[46.1 µM],1%,-8%
COc1ccccc1-c1cnc(C(O)c2ccc(Cl)cc2)[nH]1 (stereo not drawn),1%,.,.,.,-2%,0%
